Screening results deposited in PubChem by National Center for Advancing Translational Sciences (NCATS).
GLP1R cytotox = qHTS of GLP-1 Receptor Inverse Agonists: Cytotox Screen. HEK293 cAMP-luciferase reporter cells, luminescence, 24 h. Potency, µM (top dose mostly 38.3 µM), hits mostly inhibitors. 0.13% of 410,000 active;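 note: loss of luciferase light is scored as toxicity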
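1536-well qHTS counterscreen of the MLSMR; 200 cells/uL, 12 h pre-incubation, 23 nL cpd, 24 h at 37 deg C 5% CO2, luciferase detection reagent, 12 min RT, luminescence. Inhibition = undesired.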
GLP-1R agonist = qHTS of GLP-1 Receptor Agonists | Glucagon-like peptide 1 receptor (Homo sapiens), P43220 | HEK293 GLP-1R CRE-luciferase, luminescence, 4-6 h; cells express a hypersensitive GLP-1R form | Potency, µM (titrated, usually from 45.6 µM), hits mostly activators | 0.007% of 380,000 active | AID 624172, 2012
Target sequence (P43220 whole entry, looked up): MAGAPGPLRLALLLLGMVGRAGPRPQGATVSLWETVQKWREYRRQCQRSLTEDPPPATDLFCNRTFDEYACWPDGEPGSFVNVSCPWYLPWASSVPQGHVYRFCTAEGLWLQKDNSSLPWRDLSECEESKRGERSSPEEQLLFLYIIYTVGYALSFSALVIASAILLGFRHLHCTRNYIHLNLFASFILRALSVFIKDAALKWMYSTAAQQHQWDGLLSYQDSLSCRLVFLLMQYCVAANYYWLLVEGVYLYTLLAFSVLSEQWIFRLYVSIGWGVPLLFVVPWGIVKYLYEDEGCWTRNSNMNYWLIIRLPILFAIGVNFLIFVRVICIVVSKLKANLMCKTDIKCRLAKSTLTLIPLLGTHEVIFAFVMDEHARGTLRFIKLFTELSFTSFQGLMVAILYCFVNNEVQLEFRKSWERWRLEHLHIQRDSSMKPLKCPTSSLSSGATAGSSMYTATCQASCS
GLP1R inv ag = qHTS of GLP-1 Receptor Inverse Agonists (Inhibition Mode) | Potency, µM (highest dose often 38.3 µM), most hits filed as inhibitors | AID 624417, 2012 | Glucagon-like peptide 1 receptor (Homo sapiens), P43220 | HEK293 GLP-1R CRE-luciferase, luminescence, 24 h; GLP-1R form is constitutively active | 1.6% of 410,000 active; note: nearly all actives have a fitted effect of over 55% in size
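Stable HEK293 clone (constitutively active GLP-1R + cAMP-response luciferase); 200 cells/uL plated, 12 h pre-culture, compound 24 hr, 37 deg C/5% CO2; detection reagent 12 min RT; luminescence.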
PTHR1 ag = qHTS for PTHR1 Agonists: Primary Screen; HEK293 GP2 PTHR1 cells, GloSensor cAMP luminescence, 1 h; Potency, µM (doses to about 115 µM), usual class: activators; 0.075% of 410,000 active; note: nearly all actives have a fitted effect of over 55% in size
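HEK-293-derived GP2 cells expressing PTHR1 and a GloSensor cAMP reporter, 3,000/well, plated overnight, given luciferin plus IBMX (each 0.5 mM as added) for 1 h at 37 °C, then compound for 1 h at 37 °C. Luminescence was read after 15 min at room temperature.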
Numbers stand for hits; 0 = inactive; ? = inconclusive; - = no result given; ! = not active in a repeat; [ ] = remark or other dose. Rows were chosen to be rich in hits. Some 1.7% of all compounds tested hit in one or more screens of this group. Calls come from the whole dose curve; as a rule, active = well fitted curve in the direction sought with a large enough effect; inconclusive = small, poorly fitted or top-dose-only effect, or another doubt; inactive = no such curve, though single readings can be large; an effect the other way counts as inactive or inconclusive.

SMILES	GLP1R cytotox	GLP-1R agonist	GLP1R inv ag	PTHR1 ag
Nc1ccccc1C(=O)NCC1(c2ccccc2)CCCC1	0	0	3.2µM	0
COC(=O)c1cn(C(=O)c2ccc(C)cc2C)c2ccccc12	0	0	5.01µM	0
S=C(NCCCN1CCOCC1)N1CCN(c2nc(-c3ccccc3)cs2)CC1	0	0	?	0
C/C(=N\NC(=O)CN(c1ccccc1)S(C)(=O)=O)c1ccccc1O	0	0	5µM	0
COc1ccccc1C(C[N+](=O)[O-])c1c[nH]c2ccccc12 (centres undefined)	0	0	10µM	0
Cc1ccc(C(=O)NCCSc2c(C)[nH]c3ccccc23)cc1[N+](=O)[O-]	0	0	10µM	0
COC(=O)c1ccc(NC(=O)CCc2c(C)nn(-c3ccc(N4CCCCC4)nn3)c2C)cc1	0	-	0	0
CN(C(=O)CSc1nc2ccccc2n1Cc1cccc(C(F)(F)F)c1)c1ccccc1	0	-	10µM	0
O=C(c1ccc2c(c1)N(Cc1ccccc1)C(=O)c1ccccc1S2(=O)=O)N1CCc2ccccc21	0	-	0	0
CCOC(=O)CSc1nnc([C@H](Cc2ccccc2)NC(=O)OC(C)(C)C)o1	0	0	0	0
O=C(NCCCN1CCOCC1)c1ccc2c(=O)n(Cc3ccc(Cl)cc3)c(=S)[nH]c2c1	0	0	2µM	0
COc1cc(/C=C/c2ccc3cccc(O)c3n2)cc(Br)c1OC	?	?	4.5µM	0
CN(C)CCCNC(=O)c1ccccn1	0	0	0	0
CC(C)c1ccccc1OCC(=O)NC1CCCc2ccccc21 (centres undefined)	0[1.53 µM]	0	?	0
O=C(N/N=C/c1ccccn1)c1cc(-c2ccccc2)nc2ccccc12	5.01µM	0	?	0
CCOC(=O)Cn1c(=O)oc2cc(S(=O)(=O)N3CCN(c4ccc(F)cc4)CC3)ccc21	0	-	0	0
CCN(CC)CC(=O)NC12CC3CC(CC(C3)C1)C2	0	0	0	0
COc1ccccc1N1CCN(c2ncnc3c2nnn3C)CC1	0	-	0	0
CN1C(=O)c2ccccc2Sc2ccc(NC(=O)N3CCN(c4ccc(F)cc4)CC3)cc21	0	-	?	0
COc1cc2c3c(c1)c(N=NC(N)=S)c(O)n3C(C)(C)C=C2C	0.89µM	0	?	0
CC(C)(C)c1ccc(OCCOc2ccc(C(C)(C)C)cc2NC=O)c(NC=O)c1	0	0	4.5µM	0
Cc1csc(NC(=O)c2c(-c3c(F)cccc3Cl)noc2C)n1	0	0	?	0
Cn1cc(CN2CCC(CO)CC2)c(-c2ccc(Oc3ccccc3)cc2)n1	0	0	10µM	0
CN(CC(=O)NCc1ccccc1)CC(=O)Nc1ccc(Cl)c(C(F)(F)F)c1	0	0	?	0
Cc1ccccc1S(=O)Cc1ccc(C(=O)NC2CC2)o1 (centres undefined)	0	0	0	0
SMILES	GLP1R cytotox	GLP-1R agonist	GLP1R inv ag	PTHR1 ag
CCCCN1CC(COCc2ccccc2)Oc2cccc(Oc3cc(C)c(C)c(C)c3)c2S1(=O)=O (centres undefined)	0	0	2.82µM	0
CC(=O)c1ccc(NS(=O)(=O)c2cc(-c3cc(C)no3)ccc2C)cc1	0	-	0	0
CCCN1C(=O)C2(c3ccccc31)c1c(oc3ccc(C)cc3c1=O)C(=O)N2CCOC (centres undefined)	0	-	0	0
CC[C@H](C)[C@@H](CN[C@H](CCCCNC)CNC)NCC1CCCC1	0	0	0	0
CC(C)c1ccccc1-n1c(SCC(=O)N2CCc3ccccc3C2)nc2ccccc2c1=O	0	0	10µM	0
CC1CCN(S(=O)(=O)c2ccc3c(c2)CCC(=O)N3CC(=O)Nc2cccc(C#N)c2)CC1	0	-	0	0
Clc1ccc(OCCN2CCOCC2)cc1Cl	0	0	0	0
Cc1ccc(S(=O)(=O)N2CCOCC2)cc1NC(=O)CN1CCC(Cc2ccccc2)CC1	0	0	7.1µM	0
CCN(CC)CCNC(=O)C1CCN(S(=O)(=O)c2c(C)noc2/C=C/c2ccccc2F)CC1	?	0	3.16µM!	0
Cc1ccc(-c2cc(C(F)(F)F)nc(SCC(=O)c3cccc([N+](=O)[O-])c3)n2)cc1	0	0	5.6µM	0
Cc1ccc(C(=O)Nc2ccccc2Sc2ccccc2)cc1	0	0	0	0
Cc1nn(-c2ccc(F)cc2)c(Cl)c1C(=O)OC(C)C(=O)N(C)C1CCCCC1 (centres undefined)	0	0	5µM	0
O=S(=O)(c1ccccc1Cl)N1CCC(Cc2ccccc2)CC1	0	0	7.9µM	0
COC(=O)c1cn(NC(=O)c2cc([N+](=O)[O-])ccc2F)c(=O)c2ccccc12	0	0	1.6µM	0
COc1ccc(C(=O)NCCN(C)C)c2nc3ccccc3cc12	?	0	?	0
Cc1cc(Cl)ccc1OCC(=O)N1CCCN(C(=O)COc2ccc(Cl)cc2C)CC1	0	0	?	0
COc1ccc(/C=C/c2ccc3cccc(O)c3n2)c(OC)c1OC	0	0	2.5µM	0
COc1ccccc1OCC(=O)NC1CCCc2ccccc21 (centres undefined)	0	0	11.2µM	0
COc1ccc(CCNc2ncnc3c2nnn3C)cc1	0	-	0	0
O=C(/C=C/c1ccc2c(c1)OCO2)NCCSCc1ccc(Cl)cc1	0	0	5.01µM	0
COc1cc(C(=O)NCCCc2nc3ccccc3n2CC(C)C)cc(OC)c1OC	0	0	0	0
COc1ccc(C(=O)NC(NC(=S)Nc2ccc(S(N)(=O)=O)cc2)C(Cl)(Cl)Cl)cc1 (centres undefined)	0	0	3.2µM	0
S=C(Nc1ccc(Cl)cc1)NC1CC2CCCC(C1)N2C1CC1 (centres undefined)	0	0	?	0
O=C(Nc1ccc2c(c1)OCO2)c1cc(C2CCCCN2C(=O)c2ccc3c(c2)CCO3)on1 (centres undefined)	0	0	10µM	0
CCC1Oc2ccc(C)cc2N(CC(=O)N2CCN(c3ccccc3OC)CC2)C1=O (centres undefined)	0	-	0	0
SMILES	GLP1R cytotox	GLP-1R agonist	GLP1R inv ag	PTHR1 ag
COc1ccc(OC)c(CN2CCN(C(=O)c3ccc(F)cc3)CC2)c1	0	0	0	0
Cc1ccc(S(=O)(=O)NC(=O)NC2CCCCCCC2)cc1	-	0	-	-
O=C(CC1CC2CCC1C2)OCC(=O)c1c[nH]c2ccccc12 (centres undefined)	0	0	10µM	0
Cc1ccccc1NC(NC(=O)c1cccs1)C(Cl)(Cl)Cl (centres undefined)	0	0	7.94µM	0
COc1cccc(-n2nnc(-c3nc(-c4ccccc4F)no3)c2C)c1	0	-	0	0
c1ccc(OCCOCCN2CCN(C(c3ccccc3)c3ccccc3)CC2)cc1	?	0	7.1µM	0
CS(=O)(=O)Nc1cccc(NC(=O)C2Cc3c(-c4ccccc4)ccnc3O2)c1 (centres undefined)	0	0	0.89µM	0
